From PubChem BioAssay (Tox21)
Inconclusive results are not listed. Unmarked numbers belong to inactive results. The source made the active and inactive calls. Calls come from the whole dose curve; as a rule, active = well fitted cell-killing curve with a large enough effect in the repeat runs; inconclusive = weak or mixed curves, or effect the other way; inactive = no such curve, though single readings can be large or run the other way.
% is set by controls: 0 for no effect and ±100 for the full control effect.

Assay: qHTS assay to identify small molecule antagonists of the vitamin D receptor (VDR) signaling pathway - cell viability counter screen (AID 743225); note: nearly all actives have a fitted effect of over 50% in size
Details: VDR-bla HEK293T viability, CellTiter-Glo luminescence, 16 h; series mostly up to 61 µM
Source text: U.S. Tox21 Program National Center for Advancing Translational Sciences [NCATS] NIH Chemical Genomics Center [NCGC] U.S. Environmental Protection Agency [EPA] National Institutes of Environmental Health Sciences [NIEHS] National Toxicology Program [NTP] U.S. Food and Drug Administration [FDA] Tox21 Assay Overview: The vitamin D receptor (VDR), a member of nuclear hormone receptor superfamily, plays a critical role in calcium homeostasis and bone metabolism. It is also involved in cell differentiation and growth, and thrombogenicity. To identify the compounds that inhibit VDR signaling, the VDR-UAS-bla HEK 293T cell line (Invitrogen, Carlsbad, CA, USA) containing a beta-lactamase reporter gene under the control of an upstream activator sequence (UAS) was used to screen the Tox21 10K compound library. The cytotoxicity of the Tox21 compound library against the VDR-bla cell line was tested in parallel by measuring the cell viability using CellTiter-Glo assay (Promega, Madison, WI) in the same wells.
Tox21 Assay Protocol Summary: VDR-bla cells were dispensed at 2,000 cells/5 uL of assay medium per well into black wall/clear-bottom 1536-well plates using a Multidrop Combi (Thermo Fisher Scientific, Waltham, MA) dispenser. After the assay plates were incubated at a 37C and 5% CO2 for 4 h, 23 nL of compounds dissolved in DMSO, positive controls or DMSO only was transferred to the assay plate by a Pintool station (Kalypsys, San Diego, CA), followed by addition of 1 uL of 1-alpha, 25-Dihydroxy Vitamin D3 (3 nM, final concentration in the wells) using a Bioraptr Flying Reagent Dispenser (FRD) workstation (Beckman Coulter, Indianapolis, IN). The plates were incubated at 37C and 5% CO2 for 16 h, and then 1 uL of LiveBLAzerTM B/G FRET substrate was added using a Bioraptr FRD. The plates were incubated at room temperature for 2 h and fluorescence intensity was measured by an Envision plate reader (PerkinElmer, Shelton, CT). For cell viability readout that measures cytotoxicity, 3 ul/well of CellTiter-Glo reagent was added into the assay plates using a Bioraptr FRD. After 30 min incubation at room temperature, the luminescence intensity in the plates was measured using a ViewLux plate reader (PerkinElmer).
For `CCC(C)(CCC(C)C)C(=O)O` (stereo not given), the outcome was “inactive”.
In the case of `CCCCNC1CC(C)(C)NC(C)(C)C1`, the outcome is reported as “inactive”.
With `CC(C)NCC(O)COc1cccc2[nH]ccc12` (stereo not given) the outcome was “inactive”.
In the case of `C=C(C)C(=O)OCCN(CC)CC`, the outcome is reported as “inactive”.
With `N[C@@H](CCC(=O)N[C@@H](CS)C(=O)NCC(=O)O)C(=O)O` the outcome was “inactive”.
In the case of `O=C(CCNNC(=O)c1ccncc1)NCc1ccccc1`, the outcome is reported as “inactive”.
For `COc1ccc(OC)c(Cl)c1`, the outcome was “inactive”.
In the case of `COC(=O)c1ccccc1C(=O)c1ccc(OCCN2CCCCC2)cc1`, the outcome is reported as “inactive”.
For `O=C1c2cccc3c2[C@H](CCC3)CN1[C@@H]1CN2CCC1CC2`, the outcome was “inactive”.
For `CO[C@@H]1[C@@H](OC(N)=O)[C@@H](O)[C@H](Oc2ccc3c(O)c(NC(=O)c4ccc(O)c(CC=C(C)C)c4)c(=O)oc3c2C)OC1(C)C`, the outcome was “inactive”.
With `CCCCCCCCC(=O)Cl` the outcome was “inactive”.
For `COc1cc2c(cc1OC)C(=O)CC2`, the outcome was “inactive”.
In the case of `Cc1cccc(C)c1NC(=O)c1ccccc1C(=O)O`, the outcome is reported as “inactive”.
With `CCCCCCCCCCl` the outcome was “inactive”.
For `CCOCCOC(=O)/C=C/c1ccc(OC)cc1`, the outcome was “inactive”.
With `CC(C)CC(=O)O` the outcome was “inactive”.
For `CC(N)C(=O)OC(C)(C)Cc1ccc(Cl)cc1` (stereo not given), the outcome was “inactive”.
With `O=S(O)(O)=S` the viability change, negative = cytotoxic was 4.99% [at 6.95 µM].
In the case of `COCCc1ccc(OCC2CO2)cc1` (stereo not given), the outcome is reported as “inactive”.
In the case of `CNC(=O)[C@H]1O[C@@H](n2cnc3c(NCc4cc(Cl)ccc4OCc4cc(C)no4)ncnc32)[C@H](O)[C@@H]1N`, the outcome is reported as “inactive”.
With `CC1=CCC(C(C)C)=CC1` the outcome was “inactive”.
With `CC(C)N(c1ccccc1)C(C)C` the outcome was “inactive”.
For `CC(C)OC(=O)CCCCC(=O)OC(C)C`, the outcome was “inactive”.
For `CCOC(=O)c1ncn2c1CN(C)C(=O)c1cc(F)ccc1-2`, the outcome was “inactive”.
With `O=C(O)Cc1ccc(Cl)cc1Cl` the outcome was “inactive”.
In the case of `COC(=O)[C@@H]1[C@H]2C[C@H]3c4[nH]c5ccccc5c4CCN3C[C@@H]2CC[C@@H]1O`, the outcome is reported as “inactive”.
With `COc1ccc2c(c1)C(=O)N(CCc1ccc(S(=O)(=O)NC(=O)NC3CCCCC3)cc1)C(=O)C2(C)C` the outcome was “inactive”.
With `CC(C)(C)NC(N)=O` the outcome was “inactive”.
For `Brc1ccc(-c2ccccc2)cc1`, the outcome was “inactive”.
For `CC(C)NCC(O)COc1ccc(COCCOC(C)C)cc1` (stereo not given), the outcome was “inactive”.
In the case of `Nc1ccc2cc(S(=O)(=O)O)cc(O)c2c1`, the outcome is reported as “inactive”.
For `CCCCNc1ccc(C(=O)OCCN(C)C)cc1`, the outcome was “inactive”.
With `COc1ccc2nc(SCc3ncc(C)c(OC)c3C)[nH]c2c1` the outcome was “inactive”.
With `CCCCCCCCOS(=O)(=O)O` the outcome was “inactive”.
Work on `COC(=O)C1CC(=O)C(C(=O)OC)CC1=O` (stereo not given) yielded a viability change, negative = cytotoxic of 3.99% [at 6.95 µM].
For `C=CCCCCCCCCCCCC`, the outcome was “inactive”.
For `CCNC(=O)C1CC(C)CCC1C(C)C` (stereo not given), the outcome was “inactive”.
For `Nc1ccc([N+](=O)[O-])c(N)c1`, the outcome was “inactive”.
For `NCCN1CCOCC1`, the outcome was “inactive”.
In the case of `CC(C)c1ccc2cc(C(C)C)ccc2c1`, the outcome is reported as “inactive”.
